Records with an inconclusive call do not appear. Values without a mark were called inactive. Calls of active or inactive are those of the source. The call rests on the fitted dose curve; in most records, active means well fitted curve in the direction sought with a large enough effect; inconclusive means small, poorly fitted or top-dose-only effect, or another doubt; inactive means no such curve, though single readings can be large; an effect the other way counts as inactive or inconclusive. Peptide text beside a SMILES is read from it.

Among the data in PubChem BioAssay (NCATS) are activation and Potency values, retold here.

Assay [1] has as its target Cellular tumor antigen p53 (Homo sapiens) (UniProt P04637). Briefly: Primary qHTS for small molecule compounds that upregulate eGFP-tagged delta133p53alpha (in N-terminal) cells. (AID 2060322). Further: nearly all actives have a fitted effect of over 75% in size. Further: potency means the concentration at half of the fitted maximal effect.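 On activation: series mostly up to about 56 µM; 0% = DMSO vehicle and 100% = reference activator.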 As to conditions: NCI-H358 eGFP-delta133p53alpha fluorescence, 24 h; activation: hits give high values. The method in brief:
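NCI-H358 cells pre-induced 24 h with 10 ng/ml doxycycline to express N-terminal eGFP-delta133p53alpha, then dosed 24 h at 37C without doxycycline; fixed, Hoechst-stained, GFP intensity by laser scanning cytometry, normalized to DMSO (0%) and 57.5 uM 5-azacytidine (100%).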
(Quantitative high-throughput screening tests each substance at several concentrations.)

Assay [2] concerns the target Aldehyde dehydrogenase, mitochondrial (Homo sapiens) (UniProt P05091). Put plainly: qHTS for Inhibitors of the Aldehyde Dehydrogenase Family (ALDH2) Primary screen (AID 2061308).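 Further: plate controls were vehicle for no effect and reference inhibitor for full effect; nearly all actives have a fitted effect of over 55% in size.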
Assay [3] addresses Retinaldehyde dehydrogenase 3 (Homo sapiens) (UniProt P47895). Briefly: qHTS for Inhibitors of the Aldehyde Dehydrogenase Family (ALDH1A3) Primary screen (AID 2061315).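 Further: plate controls were DMSO vehicle for no effect and reference inhibitor for full effect.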

Sequence of Cellular tumor antigen p53 (Homo sapiens) (P04637 whole entry, looked up): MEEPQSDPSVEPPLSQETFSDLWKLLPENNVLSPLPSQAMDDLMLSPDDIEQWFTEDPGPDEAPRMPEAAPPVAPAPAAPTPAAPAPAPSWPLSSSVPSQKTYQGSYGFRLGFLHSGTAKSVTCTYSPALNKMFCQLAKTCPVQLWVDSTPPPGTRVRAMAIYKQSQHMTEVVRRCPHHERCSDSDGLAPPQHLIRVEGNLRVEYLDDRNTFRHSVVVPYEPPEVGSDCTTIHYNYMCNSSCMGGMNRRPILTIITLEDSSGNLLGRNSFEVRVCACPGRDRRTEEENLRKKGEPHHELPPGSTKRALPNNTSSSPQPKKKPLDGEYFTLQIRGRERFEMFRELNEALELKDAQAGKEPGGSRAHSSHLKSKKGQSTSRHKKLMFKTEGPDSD

In the case of `CC1(C)CC[C@]2(C(=O)O[C@@H]3O[C@H](CO)[C@@H](O)[C@H](O)[C@H]3O)CC[C@]3(C)C(=CCC4[C@@]5(C)C[C@@H](O)[C@H](O)[C@](C)(C=O)C5CC[C@]43C)[C@@H]2[C@@H]1O` (stereo partly drawn), in assay [1], the activation was -0.893%. Besides, the Potency entry in assay [2] and in assay [3] was “inactive” each time.
As for `Cc1c(N2C(=O)c3ccc(C(=O)O)cc3C2=O)c(=O)n(-c2ccccc2)n1C`, the activation in assay [1] was -5%. Moreover, the Potency result in assay [2] and in assay [3] was “inactive” throughout.
`Cc1cc(N2CCN(C(=O)Oc3ccc(-c4ccccc4)cn3)CC2)c2ccccc2n1`: the activation in assay [1] was -10.3%. Also, the Potency entry in assay [2] and in assay [3] was “inactive” in each case.
As to `C=C1OC2CC(C(=O)O)C=CC2NC1=O` (stereo not drawn), the activation in assay [1] was -19.8%. The Potency entry in assay [2] and in assay [3] was “inactive” each time.
As to `CCC(C)CNCC(=O)N1CCC2SC=CC2C1COc1cccc(C)c1` (stereo not drawn), the activation in assay [1] was 17.9%. Further, the Potency result in assay [2] and in assay [3] was “inactive” throughout.
For `C=CC(C)(C)c1[nH]c2cc3c(cc2c1CC1NC(=O)C2=CCCN2C1=O)C=CC(C)(C)O3` (stereo not drawn), the activation in assay [1] was -10.7%. Moreover, the Potency entry in assay [2] and in assay [3] was “inactive” throughout.
Take `CC(C)=CCC/C(C)=C/CC/C(C)=C/CC[C@]1(C)CCc2cc(O)cc(C)c2O1`: the activation in assay [1] was -3.05%. Also, the Potency entry in assay [2] and in assay [3] was “inactive” each time.
For the compound `COc1cccc(C)c1C(=O)O[C@@H]1C[C@H](O[C@H]2[C@H](O)C[C@H](O[C@@H]3CCC[C@H]4[C@H]3C=C[C@@H]3CCCC/C=C/[C@H]5C=C(C(=O)O)[C@@H](C)C[C@@]56OC(=O)C(=C6O)OC(=O)[C@@]34C)O[C@@H]2C)O[C@H](C)[C@H]1O`, in assay [1], the activation was -5.34%. Besides, the Potency result in assay [2] and in assay [3] was “inactive” in each case.
As for `O=C(O)C(Cc1ccccc1)NC(=O)C1CCCN1` (stereo not drawn) (H-Pro-Phe-OH; configuration not given here), the activation in assay [1] was -13.7%. Also, the Potency result in assay [2] and in assay [3] was “inactive” each time.
For `O=C1C=CC2OC(c3ccccc3)C(O)C2O1` (stereo not drawn), the Potency in assay [1] is 30.1 µM (active). Also, the Potency entry in assay [2] and in assay [3] was “inactive” in each case.
Consider `CC(=O)OC/C=C(\C)C(CC1C(C)=C(OC(C)=O)C(=O)C2C(C)(C)C(O)CCC12C)OC(C)=O` (stereo not drawn), for which the activation in assay [1] was -2.68%. The Potency entry in assay [2] and in assay [3] was “inactive” each time.
Take `CCOc1ccc(S(=O)(=O)N2CCCCCC2)c2ccccc12`: the activation in assay [1] was -13.7%. Further, the Potency result in assay [2] and in assay [3] was “inactive” each time.
As to `COc1cc(C2Oc3c(O)cc(CCCO)cc3C2CO)ccc1O[C@H]1O[C@H](C)[C@@H](O)[C@H](O)[C@@H]1O` (stereo partly drawn), in assay [1], the activation is -19.1%. Also, the Potency entry in assay [2] and in assay [3] was “inactive” throughout.
For `COC(=O)[C@@H](O)[C@H]1[C@@]2(C)CC3(O)[C@@H](C(=O)[C@H]2O)[C@]24O[C@]25CC(=O)O[C@@H](c2ccoc2)[C@]5(C)CCC4[C@]13C` (stereo partly drawn), the activation in assay [1] was -13%. Also, the Potency result in assay [2] and in assay [3] was “inactive” in each case.
Take `CC(C)=CCC[C@](C)(O[C@@H]1O[C@H](CO[C@@H]2OC[C@@H](O)[C@H](O)[C@H]2O)[C@@H](O)[C@H](O)[C@H]1O)[C@H]1CC[C@]2(C)[C@@H]1[C@H](O)C[C@@H]1[C@@]3(C)CC[C@H](O[C@@H]4O[C@H](CO)[C@@H](O)[C@H](O)[C@H]4O[C@@H]4O[C@H](CO)[C@@H](O)[C@H](O)[C@H]4O)C(C)(C)[C@@H]3CC[C@]12C`: the activation in assay [1] was -8.33%. In addition, the Potency entry in assay [2] and in assay [3] was “inactive” each time.
Take `OCC(CO)(CO)NCC(O)Cn1c2ccc(Cl)cc2c2cc(Cl)ccc21` (stereo not drawn): the Potency in assay [1] is 23.9 µM (active). Moreover, the Potency entry in assay [2] and in assay [3] was “inactive” in each case.
On to `C=C1C(=O)O[C@@H]2/C=C(/C)CC3C=C(C[C@H](OC(=O)/C(C)=C\C)[C@@H]12)C(=O)O3` (stereo partly drawn), for which, in assay [1], the Potency was 11.7 µM (active). In addition, the Potency result in assay [2] and in assay [3] was “inactive” in each case.
For `CCC(NC(=O)CC(NC(=O)C(CO)NC(=O)C(CC)NC(=O)c1ccc[nH]1)c1ccccc1)C(=O)O` (stereo not drawn), the activation in assay [1] was 23.7%. The Potency entry in assay [2] and in assay [3] was “inactive” in each case.
On to `C=C1CCC2C(C)(C)CC(O)CC2(C)C1CCC(C)CCOC(=O)CCC(=O)O` (stereo not drawn), for which the activation in assay [1] is 17.6%. For the same compound, the Potency entry in assay [2] and in assay [3] was “inactive” each time.
Consider `CC1(O)CC(O)C2C(C(=O)O)=COC(OC3OC(CO)C(O)C(O)C3OC(=O)/C=C/c3ccc(O)cc3)C21` (stereo not drawn), for which, in assay [1], the activation was -15.3%. Besides, the Potency entry in assay [2] and in assay [3] was “inactive” throughout.
Regarding `CC(C)=CC1C[C@](C)(O)[C@@H]2[C@H]3CCC4[C@@]5(C)CC[C@H](O[C@@H]6OC[C@H](O)[C@H](O[C@@H]7O[C@H](CO[C@@H]8O[C@H](CO)[C@@H](O)[C@H](O)[C@H]8O)[C@@H](O)[C@H](O)[C@H]7O)[C@H]6O[C@@H]6O[C@@H](C)[C@H](O)[C@@H](O)[C@H]6O)C(C)(C)[C@@H]5CC[C@@]4(C)[C@@]34CO[C@@]2(C4)O1` (stereo partly drawn), the activation in assay [1] is -4.46%. In addition, the Potency entry in assay [2] and in assay [3] was “inactive” in each case.
